High-throughput results: PubChem, National Center for Advancing Translational Sciences (NCATS)
This is a sample that favours compounds with a hit; in the whole collection about 1.3% have one here.
KCNH2 WT inh: qHTS for Inhibitors of KCHN2 3.1: Wildtype qHTS. 340,000 tested, 0.37% active. U2OS, BacMam KCNH2, thallium flux FluxOr; hits give low values. activity change, % at 1.84 µM. AID 720551, 2013. Voltage-gated inwardly rectifying potassium channel KCNH2 (Homo sapiens), Q12809;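 active means maximum activity change below -70%; inconclusive means maximum activity change between -70% and -50%; inactive means maximum activity change above -50%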
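U2OS cells were transduced with wild-type KCNH2 virus (2.03 x 10^8 / mL) for 4 h at room temperature, then cultured overnight at 37 C. Thallium flux was read with FluxOr dye. Rate constants were normalized to DMSO controls.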
TRPML1 agonist: qHTS for Agonists of the Human Mucolipin Transient Receptor Potential 1 (TRPML1); TRPML1-expressing cells, Ca2+ dye fluorescence, FDSS; activation, % (no concentration beside the values); 410,000 tested, 0.12% active; AID 624414, 2012; in the data active means activation above about 50%; inconclusive means mostly about 30% to 49%
Target sequence (Q9GZU1 whole entry, looked up): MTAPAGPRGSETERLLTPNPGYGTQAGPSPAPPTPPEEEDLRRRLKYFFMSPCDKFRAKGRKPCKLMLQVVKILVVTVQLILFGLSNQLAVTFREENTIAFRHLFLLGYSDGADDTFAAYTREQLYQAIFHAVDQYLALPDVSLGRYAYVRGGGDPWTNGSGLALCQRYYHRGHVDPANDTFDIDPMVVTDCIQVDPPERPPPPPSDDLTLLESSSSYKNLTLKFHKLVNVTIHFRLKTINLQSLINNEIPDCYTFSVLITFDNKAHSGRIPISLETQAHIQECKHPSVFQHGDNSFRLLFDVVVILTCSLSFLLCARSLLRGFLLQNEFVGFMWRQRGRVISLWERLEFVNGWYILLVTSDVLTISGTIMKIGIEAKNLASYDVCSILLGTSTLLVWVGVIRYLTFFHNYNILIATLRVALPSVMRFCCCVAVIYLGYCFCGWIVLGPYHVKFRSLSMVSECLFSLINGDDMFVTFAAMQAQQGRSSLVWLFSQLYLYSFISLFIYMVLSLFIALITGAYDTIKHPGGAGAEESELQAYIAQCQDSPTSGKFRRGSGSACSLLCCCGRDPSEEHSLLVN
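Calcium fluorescence on an FDSS kinetic reader gave the read-out. Tet-induced TRPML1-DL cells were plated overnight, dye-loaded (Ca8 with quencher, 45-90 min, room temperature, dark), then read 110 s after compound addition, and again 110 s after 4uM final 54-4 (EC80).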
KCNH2 3.1 inh: qHTS for Inhibitors of KCHN2 3.1: Mutant qHTS | 340,000 tested, 0.95% active | U2OS KCNH2 3.1, thallium flux FluxOr; hits give low values | AID 720553, 2013 | activity change, % (tested at about 1.8 µM) | Potassium voltage-gated channel subfamily H member 2, brain isoform KCNH2 3.1 (human);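 active means maximum activity change below -70%; inconclusive means maximum activity change from -70% to -50%; inactive means maximum activity change above -50%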;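 further: thallium influx rate constant from kinetic fluorescence after stimulation buffer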
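Virally transduced U2OS (3.1 isoform, 4 h infection in dark at RT) → overnight 37 C → FluxOr + Red40 in HBSS/HEPES, 45 min → stimulation buffer, 2 min kinetic read → rate constant vs DMSO controls.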
TRPV1 PAM: HTS Assay for Compounds that Act as Potentiators of the Vanilloid Receptor 1. Transient receptor potential cation channel subfamily V member 1 (Homo sapiens), Q8NER1. TRPV1-expressing cells, Fluo-8 calcium influx, capsaicin EC20 potentiation. potentiation, % at 8.33 µM. 320,000 tested, 0.02% active. AID 540277, 2011; in the data active means potentiation above about 80%; inconclusive means between about 30% and that limit
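Cells expressing TRPV1 were dye-loaded with Fluo-8 and read kinetically: 10 s baseline, 3 min after compound (agonist portion), then 2 min after EC20 capsaicin (allosteric enhancer portion). Calcium-bound dye fluorescence at 480/520 nm.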
TRPML1 blocker: qHTS for Inhibitors of the Human Mucolipin Transient Receptor Potential 1 (TRPML1) | Mucolipin-1 (Homo sapiens), Q9GZU1 | AID 624415, 2012 | TRPML1-inducible cells, Ca2+ dye fluorescence, FDSS; hits give low values; inhibition of EC80 agonist-evoked calcium signal | activity change, negative = inhibition, % (test concentration not listed) | 390,000 tested, 0.02% active; in the data active means activity change below about -50%; inconclusive means between about -30% and that limit;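 further: stimulus is agonist 54-4 at its EC80 concentration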
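Tet-induced TRPML1-DL cells loaded with Ca8 no-wash calcium dye were read kinetically on FDSS. Compound addition was followed by EC80 agonist 54-4 (4 uM final); inhibition was read over 110 s.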
TRPV1 agonist: HTS Assay for Compounds that Act as Agonists of the Vanilloid Receptor 1 | activation, % at 8.33 µM | AID 540275, 2011 | TRPV1-expressing cells, Fluo-8 calcium influx, agonist mode | 320,000 tested, 0.19% active; in the data active means activation above about 80%; inconclusive means between about 30% and that limit
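Cells expressing TRPV1 were dye-loaded with Fluo-8 and read kinetically: 10 s baseline, 3 min after compound (agonist portion), then 2 min after EC20 capsaicin (allosteric enhancer portion). Calcium-bound dye fluorescence at 480/520 nm.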
A number is an active result; . = inactive; ? = inconclusive; / = no result given.

SMILES	KCNH2 WT inh	TRPML1 agonist	KCNH2 3.1 inh	TRPV1 PAM	TRPML1 blocker	TRPV1 agonist
COC(=O)c1ccc(C23CC4(C2)[C@H](CN(CC2CCCCC2)[C@@H]4c2ccccc2)C3c2ccc(Cl)nc2)cc1 (some centres not stated)	.	.	.	?	.	.
Cc1ccc(C(=O)N2CCn3c4c(c5cc(C)ccc53)CCCC42)cc1 (configuration not stated)	/	.	/	/	.	/
COc1ccc(CN2C(=O)C(NC(=O)c3ccccc3C)(C(F)(F)F)N=C2c2ccccc2)cc1 (configuration not stated)	/	.	/	/	.	/
COC(=O)c1c(C(=O)OC)c(-c2ccccc2)n2c1CS(=O)C2 (configuration not stated)	.	.	.	91.5	.	.
COc1ccccc1C(=O)Nc1ccnn1C1CCN(C/C=C/c2ccc(F)cc2)CC1	-123	.	-104	.	.	.
Cc1ccc(C)c(N2CCN(S(=O)(=O)c3ccc4c(c3)CCN4C(=O)CCC(=O)O)CC2)c1	.	.	.	.	.	.
CC(=O)N1CCN(C(=S)c2cccc([N+](=O)[O-])c2)CC1	.	.	.	.	.	.
COc1ccccc1/C=C/CN1CCCC(CO)(CCc2ccccc2)C1 (configuration not stated)	.	.	-75.3	.	.	.
Cc1ccc(S(=O)(=O)c2nnn3c2nc(N2CCC(C)CC2)c2cc(Cl)ccc23)cc1C	/	.	/	/	.	/
Cc1cccc(OCCn2c(SCC(N)=O)nc3ccccc32)c1	/	.	/	/	.	/
Cc1cc(N2CCN(c3nc(-c4ccc([N+](=O)[O-])cc4)cs3)CC2)c2ccccc2n1	-122	.	-124	.	.	.
CCOc1ccc(C(=O)Nc2ccc(-c3nc4ccccc4[nH]3)cc2)cc1[N+](=O)[O-]	.	.	-71	.	.	.
Cc1nc2ccccc2n1C1CCN(CC(=O)Nc2ccccc2Br)CC1	?	.	-91.3	.	.	.
Oc1ccc(/C=N/NC(=S)Nc2cccnc2)c(O)c1	-176	.	-137	.	.	.
Cc1cccc(C(c2sc3nc(-c4ccco4)nn3c2O)N2CCOCC2)c1 (configuration not stated)	/	.	/	/	.	/
C=CCOc1c(Br)cc(CNc2ccc3[nH]c(=O)[nH]c3c2)cc1OCC	.	.	.	.	.	86.8
COc1ccc(NC(=O)c2c([N+](=O)[O-])c(C(C)(C)C)nn2C)cc1	.	.	-81.3	.	.	?
CC1(C)Cc2c(sc(NC(=O)C(=O)N3CCCC3)c2C(N)=O)CO1	.	.	.	.	.	.
O=C(NCc1ccncc1)/C(=C\c1ccc(F)cc1)NC(=O)c1ccccc1	.	.	?	.	.	.
O=[N+]([O-])c1cccc(S(=O)(=O)N2CCN(c3nc(-c4ccccc4)nc4ccccc34)CC2)c1	/	.	/	/	/	/
COc1ccc(N2CCN(C(=O)c3cc(-c4ccc(F)cc4)[nH]c3C)CC2)cc1	-88	/	-83	.	/	.
COc1ccc(/C=N/NC(=O)c2ccc3c(c2)OCO3)c(C(=O)O)c1OC	.	.	.	.	.	80
c1ccc(C[C@H]2CN=C(Nc3ccccc3)N2CC2CCC2)cc1	.	.	.	.	.	.
O=C(/C=C/c1cn(CC(O)CN2CCCCCC2)c2ccccc12)c1cccs1 (configuration not stated)	.	.	-86	.	.	.
Brc1ccc(/C=C2\C=Cc3ccccc32)cc1	/	.	/	/	/	/
SMILES	KCNH2 WT inh	TRPML1 agonist	KCNH2 3.1 inh	TRPV1 PAM	TRPML1 blocker	TRPV1 agonist
CCOc1cccc2sc(N(CCCN(C)C)C(=O)c3ccc(S(=O)(=O)N(C)Cc4ccccc4)cc3)nc12	-74	.	/	.	.	.
Cc1ccc(S(=O)(=O)N2CCN(c3cc(-c4cccs4)nc4ccccc34)CC2)cc1	/	.	/	/	/	/
O=C1C=CC(=O)N1c1ccccc1N1C(=O)C=CC1=O	-135.1	.	-192.7	/	.	/
CCOC(=O)c1ccc(Nc2nnc(C)c3ccccc23)cc1	.	.	.	.	.	86
O=C(CSc1nnc(Cc2cccs2)n1-c1ccccc1)Nc1ccc2c(c1)OCCO2	.	.	.	.	.	.
COc1cc(Cl)c(C)cc1NC(=O)Cc1ccc(OC)c(OC)c1	.	.	.	.	.	89.2
C[C@H](O)[C@@H]1C(=O)N2CCc3c([nH]c4ccccc34)[C@@H]2C[C@@H]1N(C)C(=O)NC1CCCCC1	-114.4	.	.	/	.	/
CC1CCN(CCCOc2ccc(OCc3ccccc3)cc2)CC1	.	.	-80.2	.	.	.
CC(=O)Oc1ccc(-c2nc(-c3ccccc3)no2)cc1	/	.	/	/	/	/
CCOC(=O)Cc1csc(NC(=S)NC(=O)c2ccccc2)n1	.	.	.	.	.	.
O=C(COC(=O)/C=C/c1ccccc1)Nc1cccnc1Cl	.	.	.	.	.	.
CCCCCCNc1ccc(/C=C/c2ccnc3ccccc23)cc1	/	.	/	/	/	/
COc1ccc2c(C)cc(N3CCN(c4ccc(F)cc4)CC3)nc2c1	.	.	-91.3	.	.	.
CCCCOc1ccc(C(=O)Nc2cccc(-n3cnnn3)c2)cc1OC	.	.	.	.	.	88.5
Cc1ccc(NC2CCCN(C(=O)c3ccc(F)cc3)C2)cc1C (configuration not stated)	.	.	.	.	.	?
COc1ccc(C(CNC(=O)c2cccc(NS(=O)(=O)c3ccc(Br)cc3)c2)N(C)C)cc1 (configuration not stated)	.	.	-80.0	.	.	.
COc1ccc(OC)c(-c2c3cc(O)c(=O)cc-3oc3cc(O)c(O)cc23)c1	.	147.4	.	.	.	.
Cc1ccc(-n2ncc(C(=O)N3CCN(C4CCCCC4)CC3)c2C2CCN(C(=O)OC(C)(C)C)CC2)cc1C	/	69	/	/	.	/
O=C(C(=O)c1ccc(O)c(O)c1)c1ccc(O)c(O)c1	.	.	.	/	.	/
COc1ccc(NC(=O)CN2CCC(C(=O)c3ccc(F)cc3)CC2)c(OC)c1	.	.	.	.	.	.
CC(=O)Nc1ccc(Nc2nc(-c3sc(C)nc3C)cs2)cc1	.	.	.	.	.	.
